± gives the standard deviation of the averaged measurements.
What was measured:
Experiment in all cases: cell viability (% of vehicle); higher = less cytotoxic
Conditions in all cases: 10 µM; 72 h
HCI01 = test system: HCI01 (cells of a triple-negative basal-like breast cancer xenograft)
HCI03 = test system: HCI03 (cells of an ER-positive luminal breast cancer xenograft)
HCI09 = test system: HCI09 (cells of a triple-negative luminal androgen receptor type breast cancer xenograft)
HCI11 = test system: HCI11 (cells of an ER-positive luminal breast cancer xenograft)
HCI13 = test system: HCI13 (cells of an ER-positive luminal breast cancer xenograft)
HCI16 = test system: HCI16 (cells of a triple-negative basal-like breast cancer xenograft)
UCD52 = test system: UCD52 (cells of a triple-negative basal-like breast cancer xenograft)
WHIM2 = test system: WHIM2 (cells of a triple-negative basal-like breast cancer xenograft)
WHIM30 = test system: WHIM30 (cells of a triple-negative basal-like breast cancer xenograft)
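Note: PDX cells carrying CMV promoter-driven luciferase, viability read as total photon flux per second by IVIS imaging following D-luciferin, vehicle control 0.1% DMSO.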

Row | Structure (SMILES) | cell viability (HCI01) | cell viability (HCI03) | cell viability (HCI09) | cell viability (HCI11) | cell viability (HCI13) | cell viability (HCI16) | cell viability (UCD52) | cell viability (WHIM2) | cell viability (WHIM30)
1 | CNC1C(OC2C(OC3C(O)C(O)C(N=C(N)N)C(O)C3N=C(N)N)OC(C)C2(O)C=O)OC(CO)C(O)C1O.CNC1C(OC2C(OC3C(O)C(O)C(N=C(N)N)C(O)C3N=C(N)N)OC(C)C2(O)C=O)OC(CO)C(O)C1O.O=S(=O)(O)O.O=S(=O)(O)O.O=S(=O)(O)O (configuration not stated) [Streptomycin sulfate] | 82.6 ± 31 | 97.7 | 84.6 ± 5.9 | 82.9 | 90 ± 1.7 | 103 | 84.1 ± 3.6 | 81.8 ± 12 | 86.6 ± 7.4
2 | CCCC(=O)Nc1ccc(OCC(O)CNC(C)C)c(C(C)=O)c1.Cl (configuration not stated) [Acebutolol HCl] | 125 ± 5.8 | 123 | 102 ± 22 | 106 | 76.3 ± 3.2 | 156 | 97.1 ± 7 | 98.7 ± 8.9 | 131.6 ± 0.063
3 | CN(C)CCCN1c2ccccc2CCc2ccccc21.Cl [Imipramine (hydrochloride)] | 104 ± 14 | 88.1 | 84.9 ± 5.2 | 60 | 95.1 ± 1.8 | 119 | 90.4 ± 7.2 | 82.5 ± 12 | 79.7 ± 8.5
4 | CC(=O)N=c1sc(S(N)(=O)=O)nn1C [Methazolamide] | 103 ± 7.7 | 114 | 92.5 ± 21 | 119 | 119 ± 9.3 | 122 | 93.9 ± 16 | 94.6 ± 3.6 | 97.7 ± 1.2
5 | CC(C)OC(=O)C(C)NP(=O)(OCC1OC(n2ccc(=O)[nH]c2=O)C(C)(F)C1O)Oc1ccccc1 (configuration not stated) | 85.3 ± 7.8 | 103 | 79.3 ± 11 | 79.5 | 82.5 ± 5.5 | 141 | 84.26 ± 0.3 | 104 ± 7 | 120 ± 5
6 | O=C(O)c1cccnc1Nc1cccc(C(F)(F)F)c1 [Niflumic acid] | 135 ± 48 | 149 | 58.9 ± 21 | 68.8 | 125 ± 2.6 | 130 | 75.3 ± 5.3 | 105 ± 14 | 122 ± 2
7 | CCC(C)(C)c1ccc(CC(C)CN2CC(C)OC(C)C2)cc1.Cl (configuration not stated) [Amorolfine HCl] | 66.7 ± 39 | 129 | 88.4 ± 9.1 | 83.8 | 119 ± 36 | 119 | 58.3 ± 5.5 | 64.5 ± 32 | 166 ± 9.2
8 | CCCCC(=O)N(Cc1ccc(-c2ccccc2-c2nn[nH]n2)cc1)C(C(=O)O)C(C)C (configuration not stated) [Valsartan] | 112 ± 6 | 118 | 118 ± 24 | 97.2 | 116 ± 24 | 119 | 108 ± 10 | 101 ± 16 | 199 ± 25
9 | CN(C)CC(c1ccc(O)cc1)C1(O)CCCCC1.O.O=C(O)CCC(=O)O (configuration not stated) [Desvenlafaxine Succinate] | 91 ± 6.9 | 153 | 107 ± 13 | 92.6 | 110 ± 9.4 | 129 | 92.4 ± 9.8 | 105 ± 10 | 133 ± 2.2
10 | CC(C)C(N)C(=O)OCCOCn1cnc2c(=O)nc(N)[nH]c21.Cl (configuration not stated) [Valaciclovir HCl] | 71.5 ± 40 | 128 | 94.3 ± 3 | 88.8 | 94.7 ± 8.2 | 106 | 91.8 ± 12 | 102 ± 19 | 169 ± 13
11 | CS(=O)(=O)Nc1ccc([N+](=O)[O-])cc1Oc1ccccc1 [Nimesulide] | 146 ± 23 | 117 | 80.56 ± 0.45 | 104 | 109 ± 4.1 | 144 | 81.5 ± 15 | 107 ± 13 | 92.5 ± 2.9
12 | Cc1c(NC(=O)c2cccnc2)c(=O)n(-c2ccccc2)n1C [Nifenazone] | 115 ± 12 | 95.9 | 116 ± 42 | 114 | 103 ± 10 | 122 | 96.7 ± 4.5 | 93.9 ± 16 | 128 ± 6
13 | Cc1cc2c(cc1S(N)(=O)=O)S(=O)(=O)CCC2 [Meticrane] | 109 ± 8.8 | 117 | 102 ± 6.3 | 89 | 103 ± 9.6 | 110 | 96.3 ± 10 | 97 ± 7.5 | 80.4 ± 2.8
14 | C=C1c2cccc(O)c2C(O)=C2C(=O)C3(O)C(O)=C(C(N)=O)C(=O)C(N(C)C)C3C(O)C12.Cl (configuration not stated) [Methacycline HCl] | 114 ± 4.2 | 128 | 104 ± 5.9 | 81.8 | 140 ± 12 | 158 | 111 ± 5.5 | 94.3 ± 2 | 121 ± 2.4
15 | CC1CCc2c(N3CCC(O)CC3)c(F)cc3c(=O)c(C(=O)O)cn1c23 (configuration not stated) [Nadifloxacin] | 83.8 ± 17 | 122 | 79 ± 2.1 | 93.8 | 103 ± 3.5 | 120 | 77.6 ± 6.6 | 74.2 ± 3.4 | 122 ± 6.2
16 | CCOc1nc2cccc(C(=O)O)c2n1Cc1ccc(-c2ccccc2-c2nc(=O)o[nH]2)cc1 [Azilsartan] | 79.7 ± 44 | 142 | 84.8 ± 13 | 92 | 99.8 ± 2.6 | 96.2 | 83.3 ± 7.1 | 97.9 ± 13 | 97.5 ± 2.2
17 | CC1=C2N=C(C=C3N=C(C(C)=C4[N-]C(C)(C5N=C1C(C)(CCC(=O)NCC(C)OP(=O)([O-])OC1C(CO)OC(n6cnc7cc(C)c(C)cc76)C1O)C5CC(N)=O)C(C)(CC(N)=O)C4CCC(N)=O)C(C)(CC(N)=O)C3CCC(N)=O)C(C)(C)C2CCC(N)=O.[CH3-].[Co+3] (configuration not stated) [Methylcobalamin] | 81.6 ± 13 | 132 | 112 ± 14 | 91.1 | 112 ± 2.5 | 106 | 112 ± 9.1 | 91.3 ± 23 | 106.57 ± 0.028
18 | N#CC(=C1SCC(c2ccc(Cl)cc2Cl)S1)n1ccnc1 (configuration not stated) [Luliconazole] | 131 ± 29 | 108 | 73.3 ± 15 | 90.6 | 70.2 ± 5.6 | 72.4 | 88.5 ± 4.3 | 97.1 ± 3.4 | 130 ± 7.6
